Reference: PubChem BioAssay AID686978 (National Center for Advancing Translational Sciences (NCATS), 2013)
The whole screen tested about 420,000 compounds, of which about 64,000 (15%) were called active. Not shown: some 27% with an inconclusive outcome. A selection follows. Unmarked numbers belong to inactive results. The call rests on the fitted dose curve; in most records, active means well fitted inhibition curve with a large enough effect; inconclusive means small, poorly fitted or top-dose-only effect; inactive means flat fitted curve, though single readings scatter.

experiment: qHTS for Inhibitors of human tyrosyl-DNA phosphodiesterase 1 (TDP1): qHTS in cells in absence of CPT; settings: DT40 Tdp1-/- hTDP1 cells, no CPT, ATP luminescence, 48 h; activity change, negative = growth inhibition: at 46.2 µM (top of the series); further: nearly all actives have a fitted effect of over 55% in size
Outline: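 Seeded 400 DT40-hTDP1 cells/well (vehicle DMSO, no 20 nM CPT); pinned compounds; ≥48 hr at 37 °C; CellTiter-Glo luminescence as viability measure.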
On the % scale 0 is the no-effect control and ±100 the full control effect; potency means the concentration at half of the fitted maximal effect.

Row | Structure (SMILES) | activity change, negative = growth inhibition [%] | Potency
1 | CC1(C)NC(=O)N(CC(=O)Nc2cc(C(F)(F)F)cc(C(F)(F)F)c2)C1=O | 0.431 | –
2 | CN(C(=O)CSc1nc(C2CC2)nc2ccccc12)c1nc(-c2ccccc2)cs1 | – | 20.6 µM (active)
3 | Cc1cc(F)ccc1S(=O)(=O)Nc1ccc(C(=O)N(C)Cc2ccco2)cc1 | -6.11 | –
4 | Cc1cccc(NC(=O)c2cc(S(=O)(=O)N3CCC4(CC3)OCCO4)ccc2F)c1 | -12.9 | –
5 | Cc1cccc(C)c1N1C(=O)CN(Cc2ccccc2)C1=S | -1.87 | –
6 | C/C(CC(=O)Nc1cccc(F)c1)=N\NC(=O)C(=O)NC1CCCCC1 | -22.7 | –
7 | CC(=O)NC(C)(C)C1CC=C(C)/C(=N\O)C1 (stereo not given) | 7.54 | –
8 | COc1ccc(OC)c(NC(=O)c2cnn(-c3ccccc3Cl)c2NC(=O)c2ccco2)c1 | -17.9 | –
9 | COc1cccc(OC)c1C(=O)NC(=S)NCc1ccco1 | -16.1 | –
10 | COc1ccc(/C=N/NC(=O)c2cccc(C(F)(F)F)c2)cc1 | -2.42 | –
11 | CSc1ncccc1C(=O)Nc1nc2ccc(F)cc2s1 | -12 | –
12 | COc1ccc(OC)c(Nc2nc(-c3ccc(O)c(O)c3)cs2)c1 | – | 1.16 µM (active)
13 | Cc1ccc(C2Nc3ccccc3C(=O)N2CCN2CCNC2=O)cc1 (stereo not given) | -10.8 | –
14 | COc1ccc(NC(=O)COC(=O)Cn2c(C)nc3ccccc32)cc1OC | -18.9 | –
15 | CC1(C(=O)NS(=O)(=O)c2ccccc2Cl)CCN1C(=O)c1cccc(F)c1 (stereo not given) | -10.8 | –
16 | O=C(CSc1ncc(CO)n1Cc1ccc(F)cc1)NCc1ccco1 | -26 | –
17 | COc1ccc(CCNC(=O)CSCc2ccc(Br)cc2)cc1OC | -20.4 | –
18 | CC(C)c1ccc(NC(=O)Cn2nnc(C(=O)NCCc3ccccc3)c2N)cc1 | 5.52 | –
19 | CCCCc1nc2cc(C(=O)NCCc3cnn(C)c3)ccc2o1 | -28.5 | –
20 | CC(=O)NCCc1ccc(S(=O)(=O)Nc2ccc(C)c(S(=O)(=O)N3CCOCC3)c2)cc1 | -1.29 | –
21 | O=C1CCCCC1Sc1ccc(Cl)cc1[N+](=O)[O-] (stereo not given) | -19.5 | –
22 | Cc1cc(C)n2nc(C(=O)Nc3cccc(S(=O)(=O)N4CCOCC4)c3)nc2n1 | -4.7 | –
23 | Cc1nnc(SC(C(=O)c2ccccc2)c2ccccc2)[nH]c1=O (stereo not given) | -3.13 | –
24 | CCOc1ccc(NC(=O)Cn2c(C)ccc(C#N)c2=O)cc1 | 0.582 | –
25 | CCN1/C(=C/C(=S)Nc2ccccc2)Sc2ccccc21 | – | 4.11 µM (active)
26 | COc1ccc2[nH]c3c(C)c4cc[n+](C)cc4c(C)c3c2c1 | – | 0.259 µM (active)
27 | Cc1cc(NC(=O)c2ccc(F)cc2)ccc1NC(=O)c1ccco1 | -27.6 | –

Row | Structure (SMILES) | activity change, negative = growth inhibition [%] | Potency
28 | Cc1cc(C)cc(NC(=O)CSc2nc3nccnc3c(=O)n2CCc2c[nH]c3ccccc23)c1 | – | 7.31 µM (active)
29 | O=C(Nc1ccccc1)Nc1ccccc1C(=O)NCc1ccco1 | -17.1 | –
30 | Cc1cc(C)c(NC(=O)CSc2nc3ccncc3[nH]2)c(C)c1 | -13.4 | –
31 | COc1ccc2c(CC(=O)OCC(=O)NC(N)=O)coc2c1 | 17.9 | –
32 | O=C(NCCCN1CCCCCC1)C1CC(=O)N(C2CCCC2)C1 (stereo not given) | -3.95 | –
33 | CCCC(=O)N1c2ccc(-c3csc(N)n3)cc2CC1C (stereo not given) | -25.1 | –
34 | CS(=O)(=O)N1CCN(C(=O)c2cc3ccccc3oc2=O)CC1 | -3.02 | –
35 | Cc1ccnc(SCCn2c(Br)nc3c2c(=O)[nH]c(=O)n3C)n1 | -6.34 | –
36 | CC(C)(C)c1ccc(S(=O)(=O)N2CCN(C(=O)c3ccc4c(c3)C(=O)N(Cc3ccncc3)C4=O)CC2)cc1 | -20.4 | –
37 | C=CC1C(OC2OC(CO)C(O)C(O)C2O)OC=C(C(=O)OC)C1CC1CC(=O)CC(CC(=O)CCc2ccc(O)cc2)O1 (stereo not given) | -16.7 | –
38 | CCN(CC(=O)Nc1ccc(OC)cc1)C(=O)c1ccc(=O)n(Cc2ccccc2)n1 | -9.51 | –
39 | CC(C)(C)C(=O)CSc1ccc(S(=O)(=O)N2CCCC2)cn1 | -12 | –
40 | CCOC(=O)CSc1nc2sc3c(c2c(=O)[nH]1)CC(C)(C)OC3 | -25.4 | –
41 | Cc1ccsc1C(=O)N[C@@H](C)c1nnc2ccccn12 | -7.07 | –
42 | Cc1ccc2c(CSc3nncs3)cc(=O)oc2c1 | -5.24 | –
43 | COc1ccc(NC(=O)c2cc3cc(C)ccc3n2C)cc1 | -27.1 | –
44 | CCCCCc1nnc(NC(=O)c2ccc(=O)n(C)n2)s1 | 2.05 | –
45 | O=C(Nc1cccc2cccnc12)c1cccc(Cl)c1 | -25.7 | –
46 | O=C(CSc1ncnc2c1nnn2Cc1ccc(F)cc1)NC1CCCC1 | 1.56 | –
47 | O=C(O)CCC(=O)N(Cc1cccs1)Cc1cccs1 | -8.37 | –
48 | N/C(=N\OC(=O)CCCC(=O)O)c1ncc(C(F)(F)F)cc1Cl | -2.03 | –
49 | CN1CCCC(OC(=O)COc2ccc(Br)cc2)C1 (stereo not given) | 6.51 | –
50 | CCCC(=O)N(CCc1ccccc1)Cc1nc2ccccc2c(=O)[nH]1 | -19 | –
51 | CCOCCCNC(=O)c1ccc(CS(=O)(=O)c2cccc(C(F)(F)F)c2)o1 | 6.63 | –
52 | CC(=O)Nc1ccc(S(=O)(=O)N(CCc2ccccc2)CC(=O)N/N=C/c2ccc(C(=O)O)cc2)cc1 | -16.1 | –
53 | N=C1c2ccccc2-c2ccccc21 | -6.61 | –
54 | Cc1ccc(NC(=O)COC(=O)CCc2nc3ccccc3n2-c2ccccc2)c(C)c1 | -3.81 | –

Row | Structure (SMILES) | activity change, negative = growth inhibition [%] | Potency
55 | CCOc1ccc(NC(=O)c2cc(C)nc3ccccc23)cc1 | -0.374 | –
56 | CS(=O)(=O)c1ccc2nc(NC(=O)c3ccc(Cl)nc3)sc2c1 | -20 | –
57 | CCOC(=O)c1cc(C(C)C)sc1NC(=O)COC(=O)c1nccnc1N | -25.3 | –
58 | COC(=O)C1=C(C(=O)OC)[C@@H]2N(Cc3ccccc3)c3ccccc3[C@@]23C[C@@H](C(=O)OC)N(S(=O)(=O)c2ccc(C(F)(F)F)cc2)C3=N1 | -22.1 | –
59 | CNc1nc(-c2ccccc2OC)nc2ccccc12 | – | 7.31 µM (active)
60 | C=CCn1c(SCC(=O)Nc2ccc(NC(C)=O)cc2)nc2sc(C)c(C)c2c1=O | -3.89 | –
61 | COc1ccc(OCCCON2C(=O)c3ccccc3C2=O)cc1 | -0.348 | –
62 | C[C@H]1COc2cc(N3CCSCC3)ccc2S(=O)(=O)N1 | -28.5 | –
63 | CCC(C)n1[nH]c(=O)cc1N (stereo not given) | -7.43 | –
64 | CCCc1cc(=O)[nH]c2nnc(SCC(=O)Nc3nnc(SCC)s3)n12 | -29.2 | –
65 | O=C(Nc1cccc(-c2cccc(Cl)c2)c1)C1CCN(C2CCC2)CC1 | – | 23.1 µM (active)
66 | COc1cc(OC)cc(-c2nnc(SCC(=O)Nc3ccc(C(=O)O)cc3)s2)c1 | -25.9 | –
67 | CN(Cc1ccccc1Cl)C(=O)C1CCC(=O)N(CCc2cccc(F)c2)C1 (stereo not given) | -23.9 | –
68 | Cc1cccc(Nc2nnc(SCC(=O)c3c(N)n(C4CC4)c(=O)[nH]c3=O)s2)c1C | – | 11.6 µM (active)
69 | CCn1nccc1C(=O)Nc1ccc(S(=O)(=O)NC23CC4CC(CC(C4)C2)C3)cc1 | – | 16.4 µM (active)
70 | Cc1ccc(NS(=O)(=O)c2ccc(N/N=C/c3ccccc3OCC(=O)O)c([N+](=O)[O-])c2)c(C)c1 | -4.92 | –
71 | CC(C)(C)OC(=O)N1CCC(C(=O)Nc2cccc(C(=O)NCCc3ccccc3)c2)CC1 | – | 14.6 µM (active)
72 | Cc1c(Cl)c([N+](=O)[O-])nn1CC(=O)NCCCN1CCOCC1 | 0.962 | –
73 | S=C(Nc1cccc(Cl)c1)Nc1ccc2c(c1)OCCO2 | -15.8 | –
74 | Cc1cc(Cl)c(S(=O)(=O)Nc2ccc3c(c2)OCCO3)cc1OCC(N)=O | -29.7 | –
75 | COc1cccc2c(C)c(C(=O)O)[nH]c12 | -20.4 | –
76 | CCOc1ccc(/C=C/C(=O)OCC(=O)c2ccccc2OC)cc1OC | – | 20.6 µM (active)
77 | CCCNC(=O)NCc1ccc(N2CCCC2=O)cc1 | -1.13 | –
78 | O=c1[nH]c2c(c(=O)n1-c1ccccc1)CCO2 | -19.7 | –
79 | CCOC(=O)c1c(NC(C)=O)c2c3c(sc2n1Cc1c(C)cc(C)cc1C)CCCC3 | – | 13 µM (active)
80 | CC1(OC(=O)C2CCCC2)C(=O)C=C2C=C(c3ccc(C#N)cc3)OC=C2C1=O (stereo not given) | 1.66 | –
81 | Cc1ccc(S(=O)(=O)N(C)c2ccc(OCC(=O)OCc3ccc(C#N)cc3)cc2)cc1 | -1.54 | –

Row | Structure (SMILES) | activity change, negative = growth inhibition [%] | Potency
82 | COc1ccc(N(CC(=O)NCCc2ccc(Cl)cc2)S(=O)(=O)c2c(C)nn(C)c2C)cc1 | – | 20.6 µM (active)
83 | O=C(COc1ccccc1)Nc1cc2c3c(c1)CC(=O)N3CCC2 | -10.3 | –
84 | CCOc1ccc(-n2c(O)c(/C=N/Nc3nc(C)cc(C)n3)c3ccccc3c2=O)cc1 | – | 3.26 µM (active)
85 | O=C(O)CSc1nccn1-c1cccc(Cl)c1 | -24.7 | –
86 | O=[N+]([O-])c1c(NCCO)cc(Sc2nc3ccccc3s2)c2nonc12 | – | 1.03 µM (active)
87 | CC12CN3CCN(CC(C3)/C1=N\NC(=O)c1ccccc1N)C2 | 2.03 | –
88 | CC(=O)Nc1ccc(S(=O)(=O)N2CCC(C(=O)NC3CC3)CC2)cc1 | 15.7 | –
89 | CCN(c1ccccc1)S(=O)(=O)c1ccc(NC(=O)C(C)(C)C)cc1 | -11.1 | –
90 | COc1ccc(NS(=O)(=O)c2ccc(C)c(C(=O)N(C)Cc3ccc(OC)cc3OC)c2)cc1 | – | 18.4 µM (active)
91 | CC(C)(C)OC(=O)N(Cc1ccco1)S(=O)(=O)c1ccccc1Br | 3 | –
92 | O=C(NCc1ccc2c(c1)OCO2)c1cc(F)c(F)cc1Cl | 6.94 | –
93 | O=C(O)C1CCCN1c1nc(Cl)ccc1[N+](=O)[O-] (stereo not given) | -3.67 | –
94 | O=C(NCc1ccco1)c1nc(-c2ccccc2)n(-c2ccccc2)n1 | -18.6 | –
95 | COC(=O)Cc1c(-c2[nH]c3ccccc3c2CC(=O)OC)[nH]c2ccccc12 | – | 14.6 µM (active)
96 | COc1ccc(-c2nc3cnc(OC)nc3n(Cc3ccc(F)cc3)c2=O)cc1 | -15 | –
97 | O=C1c2ccccc2C(Nc2ccc3c(c2)OCCO3)N1Cc1ccco1 (stereo not given) | – | 14.6 µM (active)
98 | COC(=O)[C@@]12C[C@@H](CC(=O)NCCCCc3ccccc3)C(=O)N(CCc3ccc(OC)c(OC)c3)C1=CCC(C)(C)C2 | – | 20.6 µM (active)
99 | CCOc1c2ccc(C(=O)NCc3ccc4c(c3)OCO4)cc2nn1C | -0.712 | –
100 | Cc1ccc(/C([O-])=C(/C(=S)NCc2ccco2)[n+]2ccccc2)cc1[N+](=O)[O-] | -13.8 | –
101 | O=C(COc1coc(CN2CCN(c3ccccc3)CC2)cc1=O)N1CCc2ccccc21 | -17.8 | –
102 | COc1ccc2c(c1)C(=C(C#N)C#N)C(=O)N2CCc1ccccc1 | – | 14.6 µM (active)
103 | Cc1ccc(C)c(NC(=S)NCC(c2cccnc2)N2CCOCC2)c1 (stereo not given) | -12.6 | –
104 | O=C1Nc2cc(Cl)c(Cl)cc2N(O)N1c1cc(Cl)cc(Cl)c1 | -19.7 | –
105 | Cc1cc(C2=NNC(=Nc3ccc(S(=O)(=O)N4CCOCC4)cc3)SC2)c(C)n1CC1CCCO1 (stereo not given) | – | 2.91 µM (active)
